Hit rate of the full screen: of about 65,000 compounds, about 15 (0.02%) were called active.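 The calls were made as follows: active = single-dose screening hits from any of four coupled enzyme assays that gave an IC50 when retested across doses; inconclusive = no clear call, values can overlap the other calls; inactive = the rest.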 A selection follows. Non-standard residues stand in square brackets, D forms with d. Residues, ends and D or L forms follow the SMILES beside them. ξ: configuration not given here. ξV = CC(C)C(N)C(=O)O
Assay: inhibitors of PK/LDH coupling enzymes, profiling panel, artefact control, biochemical, MLSMR library (AID 774);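 also: the DPM-DC format reads NADH fluorescence rather than 340 nm absorbance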
Conditions: coupled PK/LDH NADH assays, four targets; at 10 µM; hits give high values

inhibition, inactive:
CNC(=O)CSc1nnnn1-c1ccc(C)cc1C 2%
CCC(C(=O)Nc1ncccn1)(C(F)(F)F)C(F)(F)F 1%
COc1ccc(C2/C(=C(/O)c3ccccc3)C(=O)C(=O)N2c2ncccn2)cc1OC (centres undefined) 1%
O=C(COC(=O)c1ccccc1C(=O)c1ccccc1)c1ccco1 4%
Cc1cc(C)n(C(=O)c2ccc(S(=O)(=O)N3CCCC3)cc2)n1 4%
CC1(C)CCCC2=C1CC1C(=O)N(c3ccccc3)C(=O)C1C2 (centres undefined) 6%
Cc1ccc2cccc(O)c2[n+]1[O-] 10%
CCOc1ccccc1-n1c(SCC(=O)N2CCCC2)nnc1-c1ccoc1C 4%
O=C(CN1C(=O)C2C3C=CC(C3)C2C1=O)NCC1COc2ccccc2O1 (centres undefined) 8%
Cn1nnnc1SCc1cc(=O)[nH]c2ccccc12 6%
Cc1cc(OCCN2CCCC2)ccc1C(C)C 14%
CC1(C)CC(=O)c2sc(N)nc2C1 3%
CCOC(=O)C1CCN(C(=O)Cn2cc(C#N)c3ccccc32)CC1 5%
COc1ccc(-c2nn(-c3ccccc3)cc2C(=O)Nc2nc(CC(C)=O)ns2)cc1 4%
CCOC(=O)CCCNC(=O)CN1C(=O)NC(CCc2ccccc2)C1=O (centres undefined) 5%
Cc1ccc(CCn2c3c(c4ccccc42)CN(C)CC3)cn1 2%
CC(C)C1Cc2c(sc3c2c(=O)n(-c2ccccc2)c2nncn32)CO1 (centres undefined) 3%
CN1c2ccccc2-c2nc3ccccc3n2C1c1ccco1 (centres undefined) 6%
C=CCn1c(COc2ccccc2)nnc1SCC(=O)NCC(=O)OCC 3%
Cc1cccc(OCC(O)Cn2c(=N)n(CCN3CCOCC3)c3ccccc32)c1 (centres undefined) 6%
C/C(=C\c1ccco1)C1Nc2cccc3cccc(c23)N1 10%
Cc1cc(NC(=O)Nc2ccccc2)n(-c2ccccc2)n1 1%
COc1ccc(Br)cc1/C=N/n1c(C)nnc1C 6%
O=C(Nc1ccccc1N1CCN(C(=O)c2ccccc2)CC1)c1ccc2c(c1)OCO2 4%
C=CCNc1nc(C)nc(OC)n1 3%
CCCCC(CC)C(=O)Nc1ccc(Cl)cn1 (centres undefined) 5%
CC(=O)c1c(N2CCOCC2)nc(=S)n(-c2cc(C)ccc2C)c1C 5%
CC(C)CCn1c(CN(C)Cc2ccccc2)nc2c1c(=O)n(C)c(=O)n2C 8%
COC(=O)c1ccc(C2CC(=O)Nc3cc(OC)c(OC)cc32)cc1 (centres undefined) 9%
CCOc1ccccc1NC(=O)C1CCC(CNc2c(N3CCOCC3)c(=O)c2=O)CC1 (centres undefined) 7%
O=C(CSc1ncccn1)NCCc1ccccc1 5%
COc1ccc(OC)c(NC(=O)CN2CCN(C(=O)c3ccco3)CC2)c1 3%
Cc1cccc(C)c1NC(=O)CCCSc1nnc(-c2ccco2)n1-c1ccccc1 3%
CCOC(=O)c1c(C(C#N)C#N)cc(C)nc1C 7%
Cc1cc(C)c(C(=O)CN2C(=O)CCC2=O)cc1C 5%
Oc1c(C(c2ccco2)N2CCC3(CC2)OCCO3)sc2ncnn12 (centres undefined) 3%
CCOC(=O)c1cc2cc(-c3c(C(=O)OCC)oc4cc(O)cc(O)c4c3=O)ccc2o1 3%
O=C(NC1=NCCS1)c1ccc(Cl)s1 10%
c1ccc(-c2noc(-c3cccs3)n2)nc1 3%
CCCOC(=O)Nc1sc2c(c1C(=O)OCC)CCC2 5%
O.O.O.O=S(=O)([O-])OC[C@H]1O[C@@H](O[C@]2(COS(=O)(=O)[O-])O[C@H](OS(=O)(=O)[O-])[C@@H](OS(=O)(=O)[O-])[C@@H]2OS(=O)(=O)[O-])[C@H](OS(=O)(=O)[O-])[C@@H](OS(=O)(=O)[O-])[C@@H]1OS(=O)(=O)[O-].[Al] 1%
CC(=O)c1c(C)n([O-])c2ccccc2[n+]1=O 5%
Cc1ccc2[nH]c3c(c2c1)CN(C(=O)CN1CCN(c2ccccc2)CC1)CC3 3%
CCn1c(SCC(=O)NCc2ccco2)nnc1-c1ccc(N)cc1 3%
COc1ccc2c3c(c(=O)oc2c1OCC(=O)C(C)(C)C)CCCC3 4%
O=C(O)c1ccc(F)c(S(=O)(=O)Nc2ccccc2)c1 6%
CC1CN(Cc2nc3c(c(=O)n(C)c(=O)n3C)n2Cc2cccc(Cl)c2)CC(C)O1 (centres undefined) 5%
CC(=O)NC(C(=O)NCC(N)=O)C(C)C (centres undefined) (Ac-[ξV]-Gly-NH2) 4%
Cn1c(-c2ccc(C(=O)c3ccccc3)s2)nc2ccccc21 6%
O=C(Oc1ccc2c(c1)CCC2)N1CCOCC1 3%
O=P(c1ccc2c(c1)OCCO2)(N1CCOCC1)N1CCOCC1 0%
CCOc1ccc(OCC)c(NC(=O)C(NS(=O)(=O)c2ccc3c(c2)oc(=O)n3C)C(C)C)c1 (centres undefined) 7%
O=C(O)CN1C(=O)CC(Cc2ccccc2)C1=O (centres undefined) 1%
CCCc1cc(=O)oc2c(C)c(O)c(CN3CCCCC3)cc12 1%
CO/N=C(\C(=O)N[C@@H]1C(=O)N2C(C(=O)O)=C(COC(C)=O)CS[C@H]12)c1csc(N)n1 (stereo in doubt) 0%
Cc1noc(C)c1S(=O)(=O)N(CC(=O)NCc1ccc(Cl)cc1)c1ccc2c(c1)OCO2 9%
C=CCNC(=O)CCCC(=O)NCC=C 5%
CCCn1c(SCC(=O)Nc2cccc(C(=O)OCC)c2)nnc1-c1ccoc1C 7%
C=CCOc1nc2c(c(=O)n(C)c(=O)n2C)n1Cc1ccc(Cl)cc1Cl 8%
Fc1ccc2nc(Nc3nc4c(s3)CCCC4)sc2c1 3%
C=CCNC(=O)C1CC=CCC1C(=O)O (centres undefined) 4%
CCO/C([O-])=N/c1c[n+](N2CCOCC2)no1 1%
COC(=O)Cc1csc(Nc2c(C)n(C)n(-c3ccccc3)c2=O)n1 8%
COc1ccccc1C1/C(=C(/O)c2ccc(C)cc2)C(=O)C(=O)N1Cc1ccco1 (centres undefined) 10%
C=CCc1cccc2cc(C(=O)OCC)c(=O)oc12 6%
Cn1c(=O)c2c(nc(OCc3cccnc3)n2Cc2ccccc2)n(C)c1=O 3%
CCOc1ccc(OCC)c(NC(=O)CN(C)S(=O)(=O)c2cccc3nsnc23)c1 4%
O=C(OCC(O)C(O)COC(=O)c1ccccc1)c1ccccc1 (centres undefined) 5%
c1ccc2c(CNn3cnnc3)cccc2c1 3%
